Source: PubChem BioAssay (NCATS)
Values without a mark were called inactive. Results filed as inconclusive are left out. Where a call stands in place of a potency, no number is given. The source made the active and inactive calls. Unless noted, the call rests on the fitted dose curve; in most records, active means well fitted curve in the direction sought with a large enough effect; inconclusive means small, poorly fitted or top-dose-only effect, or another doubt; inactive means no such curve, though single readings can be large; an effect the other way counts as inactive or inconclusive.

Key:
[1] = NS1 protein of Zika virus - qHTS assay to identify small molecule inhibitors in human HEK 293 cells (AID 1347053); further: nearly all actives have a fitted effect of over 55% in size
In short: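 HEK 293; 20 h pre-culture, 37 C/5% CO2; cpd 1 h pre-infection; ZIKV MR766, MOI = 0.5, 24 h, 37 C; TR-FRET NS1 readout (two anti-NS1 Abs); norm. to no-virus vs infected.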

[2] = biological target: T1, Tyrosine-protein phosphatase non-receptor type substrate 1 (Homo sapiens) + Leukocyte surface antigen CD47 (Homo sapiens) (UniProt P78324+Q08722); experiment: CD47-SIRPalpha protein protein interaction - LANCE assay qHTS validation (AID 1347057; active means well fitted curve in the direction sought with a large enough effect in the signal ratio, with a control signal flat, not every such curve was filed as active; the % refers to the signal ratio)
In short: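 First, His-tagged CD47 and Eu-labelled anti-His antibody met the compound for 30 min; next, site-specifically biotinylated SIRPalpha was added for 30 min; finally streptavidin-APC was added before reading the TR-FRET ratio.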

[3] = biological target: T1, Tyrosine-protein phosphatase non-receptor type substrate 1 (Homo sapiens) + Leukocyte surface antigen CD47 (Homo sapiens); experiment: CD47-SIRPalpha protein protein interaction - HTRF assay qHTS validation (AID 1347058; active means well fitted curve in the direction sought with a large enough effect in the signal ratio, not every such curve was filed as active; the % refers to the signal ratio;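 further: recombinant soluble extracellular CD47 with His tag and biotinylated SIRPalpha domains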)
In short: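 TR-FRET read (Ch1/Ch2 ratio) of soluble extracellular CD47 and Avi-biotinylated SIRPalpha domains in PBS pH 7.4 with 0.05% IGEPAL; 7-point compound titration. Sequential 30 min room-temperature steps; non-biotinylated SIRPalpha as control inhibitor.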

[4] = biological target: T1, Tyrosine-protein phosphatase non-receptor type substrate 1 (Homo sapiens) + Leukocyte surface antigen CD47 (Homo sapiens); experiment: CD47-SIRPalpha protein protein interaction - Alpha assay qHTS validation (AID 1347059);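 further: bead proximity luminescence from CD47 binding SIRPalpha after compound preincubation with SIRPalpha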
In short: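 Biotinylated Avi-tagged SIRPalpha (25 nM) preincubated 30 min with compound, then His-tagged CD47 (12.5 nM) added 30 min; AlphaScreen with Ni-NTA acceptor and streptavidin donor beads. PBS pH 7.4, 0.05% IGEPAL, room temperature; 7-point titrations.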

[5] = biological target: Parathyroid hormone/parathyroid hormone-related peptide receptor (Homo sapiens) (UniProt Q03431); experiment: qHTS for PTHR1 Agonists: Optimization Screen against the NCGC LOPAC library (AID 1347079);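 further: GloSensor cAMP luminescence in HEK-293 GP2 cells expressing human PTHR1 with IBMX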; further: potency means the concentration at half of the fitted maximal effect
In short: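 Compounds were tested across a qHTS titration. PTHR1-expressing GP2 cells report cAMP rises via GloSensor luminescence after 1 hr compound exposure at 37C with IBMX present.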

[6] = biological target: N-terminal Xaa-Pro-Lys N-methyltransferase 1 (Homo sapiens) (UniProt Q9BV86); experiment: qHTS Assay for Inhibitors of N-terminal methyltransferase 1 (NTMT1): LOPAC validation of the NTMT1 SAHH-coupled ThioGlo3 Assay (AID 1347143);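 further: SAH from peptide methylation measured as thiol fluorescence via SAHH coupling and ThioGlo3; nearly all actives have a fitted effect of over 70% in size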
In short: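 Recombinant human NTMT1 (125nM) was pre-incubated 1 min at room temperature with compounds over a concentration range, then a mix of 100uM SAM, 10uM SAHH and 15uM ThioGlo3 (concentrations in added reagent) was added. ThioGlo3 fluorescence (ex 340/em 450nm) after 30 min was normalized to the initial reading.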

[7] = tested on: Zika virus NS2B-NS3 protease (unlinked); experiment: Optimization of GU AMC qHTS for Zika virus inhibitors: Unlinked NS2B-NS3 protease assay (AID 1347151); further: nearly all actives have a fitted effect of over 80% in size; further: potency means the concentration at half of the fitted maximal effect
In short: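 Percent inhibition is derived from the 15-min change in AMC fluorescence, normalized against no-inhibitor and no-enzyme controls, then fitted to a 4-parameter Hill curve. Aprotinin was the intraplate control.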

[8] = biological target: Lysine-specific demethylase 5B (Homo sapiens) (UniProt Q9UGL1); experiment: Optimization screen for KDM5B Histone Demethylases FDH coupled qHTS against the LOPAC library (AID 1347166); details: KDM5B demethylation, FDH-coupled NADH fluorescence (FDH is formaldehyde dehydrogenase); at 57.5 µM (top of the series)
In short: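 KDM5BDeltaAP (200nM final) preincubated 10 min with compound, then 12.5uM H3K4Me3, 25uM a-ketoglutarate, ascorbate, Fe(II), NAD+ and FDH added; 50mM HEPES pH 7.5, 0.01% Tween-20. NADH fluorescence (340/450 nm) change over 30 min, room temperature.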

[9] = tested on: Zika virus NS2B-NS3 protease (linked construct); experiment: Confirmatory screen NINDS AMC qHTS for Zika virus inhibitors (AID 1347152); further: potency means the concentration at half of the fitted maximal effect; nearly all actives have a fitted effect of over 70% in size
In short: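 In this dose-response qHTS, AMC release from 10 microM Bz-Nle-KRR-AMC by 1 nM linked protease is measured over 15 minutes (about 20% conversion) at pH 8.0. Percent inhibition is fitted to a 4-parameter Hill curve.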

[10] = tested on: Zika virus NS2B-NS3 protease (unlinked complex); experiment: Confirmatory screen GU AMC qHTS for Zika virus inhibitors (AID 1347153); further: nearly all actives have a fitted effect of over 70% in size; further: potency means the concentration at half of the fitted maximal effect
In short: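 Unlinked enzyme 25 nM, Tris pH 8.0/0.01% Tween 20; cpd 15 min RT, dark; + AMC substrate 10 µM (Km 18.3 µM); 340/450 nm read at t0 and 15 min; % inhibition → 4-param fit.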

[11] = ZIKV-mCherry secondary qHTS for Zika virus inhibitors (AID 1347158); further: potency means the concentration at half of the fitted maximal effect
In short: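 Vero cells, 5,000/well, plated overnight at 37 °C, then compound added and infected with recombinant ZIKV-mCherry at MOI 1 for 48-72 h. PFA-fixed, Hoechst nuclear stain, high-content imaging; cells with mCherry intensity above 450 RFU scored infected, reported as percent infection.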

[12] = tested on: Zika virus NS2B-NS3 protease; experiment: Primary screen GU AMC qHTS for Zika virus inhibitors (AID 1347154); further: nearly all actives have a fitted effect of over 70% in size
In short: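 Unlinked Zika NS2B hydrophilic domain–NS3 protease complex at 25 nM in 10 mM Tris-HCl pH 8.0, 0.01% Tween 20, with an AMC peptide substrate. Fluorescence change (340/450 nm) over 15 min at room temperature, normalized to controls, fitted to 4-parameter Hill.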

Lysine-specific demethylase 5B (Homo sapiens), sequence (Q9UGL1 whole entry, looked up): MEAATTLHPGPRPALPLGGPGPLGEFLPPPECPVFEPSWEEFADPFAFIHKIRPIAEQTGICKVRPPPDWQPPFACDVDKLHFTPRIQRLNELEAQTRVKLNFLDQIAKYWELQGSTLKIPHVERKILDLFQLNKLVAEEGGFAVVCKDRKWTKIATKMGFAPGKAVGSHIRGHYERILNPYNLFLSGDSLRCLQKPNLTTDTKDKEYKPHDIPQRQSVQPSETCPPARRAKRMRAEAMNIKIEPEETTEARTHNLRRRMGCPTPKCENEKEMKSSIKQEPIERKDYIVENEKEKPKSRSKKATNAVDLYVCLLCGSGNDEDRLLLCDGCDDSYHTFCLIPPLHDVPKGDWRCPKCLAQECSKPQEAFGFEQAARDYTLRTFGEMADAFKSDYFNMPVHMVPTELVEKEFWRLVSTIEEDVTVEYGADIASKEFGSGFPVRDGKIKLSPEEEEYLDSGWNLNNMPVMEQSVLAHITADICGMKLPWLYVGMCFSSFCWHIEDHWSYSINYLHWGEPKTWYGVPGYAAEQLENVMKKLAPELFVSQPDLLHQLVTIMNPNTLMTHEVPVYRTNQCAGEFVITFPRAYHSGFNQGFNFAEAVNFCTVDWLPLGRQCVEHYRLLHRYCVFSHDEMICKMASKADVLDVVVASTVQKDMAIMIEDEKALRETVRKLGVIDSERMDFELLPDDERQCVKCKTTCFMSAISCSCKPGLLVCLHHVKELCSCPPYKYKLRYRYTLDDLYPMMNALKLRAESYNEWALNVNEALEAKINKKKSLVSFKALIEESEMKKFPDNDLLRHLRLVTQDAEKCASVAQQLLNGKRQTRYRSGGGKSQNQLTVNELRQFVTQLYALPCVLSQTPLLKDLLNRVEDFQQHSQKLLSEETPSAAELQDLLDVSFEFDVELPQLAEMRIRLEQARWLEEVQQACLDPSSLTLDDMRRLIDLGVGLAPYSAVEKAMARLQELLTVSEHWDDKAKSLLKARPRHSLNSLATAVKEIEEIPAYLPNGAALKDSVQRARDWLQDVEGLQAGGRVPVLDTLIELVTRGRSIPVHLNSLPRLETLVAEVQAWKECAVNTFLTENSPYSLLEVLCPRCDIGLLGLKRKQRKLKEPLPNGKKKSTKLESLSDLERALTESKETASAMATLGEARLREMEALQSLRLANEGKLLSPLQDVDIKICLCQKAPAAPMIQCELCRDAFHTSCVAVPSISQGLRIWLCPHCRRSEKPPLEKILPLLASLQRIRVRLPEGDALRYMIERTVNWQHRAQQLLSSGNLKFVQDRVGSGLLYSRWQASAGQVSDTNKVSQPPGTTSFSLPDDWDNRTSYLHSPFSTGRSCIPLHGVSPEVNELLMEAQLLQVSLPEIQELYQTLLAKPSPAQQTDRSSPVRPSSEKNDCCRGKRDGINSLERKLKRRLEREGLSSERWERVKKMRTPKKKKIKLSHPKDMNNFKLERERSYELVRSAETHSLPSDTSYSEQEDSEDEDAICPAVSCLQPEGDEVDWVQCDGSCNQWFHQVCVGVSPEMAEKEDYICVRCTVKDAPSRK
T1 sequence (P78324 whole entry, looked up): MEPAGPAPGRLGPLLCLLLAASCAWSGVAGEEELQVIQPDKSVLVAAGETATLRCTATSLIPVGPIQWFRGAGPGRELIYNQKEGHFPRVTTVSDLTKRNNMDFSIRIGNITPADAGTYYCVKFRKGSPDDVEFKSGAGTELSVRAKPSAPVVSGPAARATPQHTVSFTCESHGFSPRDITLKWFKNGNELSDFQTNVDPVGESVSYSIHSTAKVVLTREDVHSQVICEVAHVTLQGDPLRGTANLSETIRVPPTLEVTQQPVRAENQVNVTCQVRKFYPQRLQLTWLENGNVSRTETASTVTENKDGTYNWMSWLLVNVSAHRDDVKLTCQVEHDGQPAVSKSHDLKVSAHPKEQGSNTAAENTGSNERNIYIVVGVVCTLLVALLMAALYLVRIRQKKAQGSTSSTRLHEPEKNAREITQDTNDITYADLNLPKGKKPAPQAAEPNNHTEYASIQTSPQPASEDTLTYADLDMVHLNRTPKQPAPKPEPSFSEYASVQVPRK
T1 sequence (Q08722 whole entry, looked up): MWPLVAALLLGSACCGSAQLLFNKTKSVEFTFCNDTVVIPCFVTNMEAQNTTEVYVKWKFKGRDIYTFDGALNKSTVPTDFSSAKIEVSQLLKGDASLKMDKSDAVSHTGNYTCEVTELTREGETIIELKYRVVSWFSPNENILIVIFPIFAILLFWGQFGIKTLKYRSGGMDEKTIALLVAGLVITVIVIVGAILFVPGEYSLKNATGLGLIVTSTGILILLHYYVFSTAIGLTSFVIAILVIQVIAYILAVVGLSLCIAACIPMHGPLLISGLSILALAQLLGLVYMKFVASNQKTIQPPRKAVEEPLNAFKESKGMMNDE
N-terminal Xaa-Pro-Lys N-methyltransferase 1 (Homo sapiens), sequence (Q9BV86 whole entry, looked up): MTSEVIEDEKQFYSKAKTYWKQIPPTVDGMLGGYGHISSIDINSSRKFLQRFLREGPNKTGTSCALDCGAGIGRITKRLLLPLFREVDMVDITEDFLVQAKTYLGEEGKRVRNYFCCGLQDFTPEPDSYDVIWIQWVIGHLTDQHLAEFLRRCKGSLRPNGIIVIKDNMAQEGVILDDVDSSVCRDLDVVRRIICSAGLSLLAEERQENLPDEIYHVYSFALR
Parathyroid hormone/parathyroid hormone-related peptide receptor (Homo sapiens), sequence (Q03431 whole entry, looked up): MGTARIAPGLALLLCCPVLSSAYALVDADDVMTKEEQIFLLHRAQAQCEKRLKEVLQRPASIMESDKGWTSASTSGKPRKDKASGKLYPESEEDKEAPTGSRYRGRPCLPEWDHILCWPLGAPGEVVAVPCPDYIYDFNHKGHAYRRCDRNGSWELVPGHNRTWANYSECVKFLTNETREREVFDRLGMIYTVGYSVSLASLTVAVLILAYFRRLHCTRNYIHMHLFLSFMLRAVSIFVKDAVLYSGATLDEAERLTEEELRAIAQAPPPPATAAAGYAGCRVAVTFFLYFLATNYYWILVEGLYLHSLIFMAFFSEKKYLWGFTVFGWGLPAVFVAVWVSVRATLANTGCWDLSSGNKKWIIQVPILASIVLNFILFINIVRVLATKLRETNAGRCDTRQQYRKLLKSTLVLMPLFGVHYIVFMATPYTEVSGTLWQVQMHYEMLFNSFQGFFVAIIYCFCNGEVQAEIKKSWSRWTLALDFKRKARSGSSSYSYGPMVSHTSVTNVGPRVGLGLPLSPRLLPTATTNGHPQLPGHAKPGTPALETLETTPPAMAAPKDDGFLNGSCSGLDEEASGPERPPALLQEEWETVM

Structure (SMILES)	Potency [1]	Potency [2]	outcome [3]	Potency [4]	Potency [5]	Potency [6]	Potency [7]	activity, negative = inhibition [8]	Potency [9]	Potency [10]	Potency [11]	Potency [12]
CC(C)C[C@H](NC(=O)C1OC1C(=O)O)C(=O)NCCCCN=C(N)N (stereo partly drawn)	inactive	inactive	inactive	inactive	inactive	inactive	inactive	0.286%	–	–	–	–
C[C@@H](NCCc1ccc(O)cc1)[C@@H](O)c1ccc(O)cc1	inactive	inactive	inactive	inactive	2.38 µM (active)	inactive	inactive	-4.75%	–	–	–	–
Nc1ncnc2c1nc(Sc1ccc(Cl)cc1)n2[C@H]1OC2COP(=O)(O)O[C@@H]2C1O (stereo partly drawn)	inactive	inactive	inactive	inactive	inactive	inactive	inactive	-0.0945%	–	–	–	–
N=S(=O)(O)Cc1noc2ccccc12	inactive	inactive	inactive	inactive	inactive	inactive	inactive	3.62%	–	–	–	–
Cc1cc(Cn2cnc3c2C[C@@H](C(=O)O)N(C(=O)C(c2ccccc2)c2ccccc2)C3)ccc1N	inactive	inactive	inactive	inactive	inactive	inactive	inactive	0.747%	–	–	–	–
C=C1C[C@@]23CC[C@H]4[C@@](C)(CCC[C@@]4(C)C(=O)OC4OC(CO)C(O)C(O)C4O)[C@@H]2CC[C@]1(OC1OC(CO)C(O)C(O)C1OC1OC(CO)C(O)C(O)C1O)C3 (stereo partly drawn)	inactive	inactive	inactive	inactive	inactive	inactive	inactive	-7.5%	–	–	–	–
O=c1onc2n1-c1cc(Br)ccc1OC2	inactive	inactive	inactive	inactive	inactive	inactive	inactive	-6.75%	–	–	–	–
NC(=O)c1ccccc1	inactive	inactive	inactive	inactive	inactive	inactive	inactive	0.361%	–	–	–	–
N[C@@H](Cc1ccc(O)c(I)c1)C(=O)O	inactive	inactive	inactive	inactive	inactive	inactive	inactive	-7.59%	–	–	–	–
C/C(=C\c1ccc(C(=O)O)cc1)c1ccc2c(c1)C(C)(C)CCC2(C)C	–	–	–	–	–	–	–	–	24.1 µM (active)	24.1 µM (active)	7.94 µM (active)	–
CNC(=O)c1cc2c(cn1)[nH]c1ccccc12	–	–	–	–	–	–	–	–	24.1 µM (active)	inactive	–	–
CCCc1c(OCCCOc2ccc(OCC(=O)O)cc2)ccc(C(C)=O)c1O	–	–	–	–	–	–	–	–	–	–	inactive	–
NCCCNCCCCNCCCN	inactive	inactive	inactive	inactive	inactive	–	inactive	-4.41%	–	–	–	inactive
O=C(O)c1cc2cc(F)ccc2[nH]1	inactive	inactive	inactive	inactive	inactive	–	26.7 µM (active)	–	–	–	–	–
COc1ccc2c(c1)c(CC(=O)O)c(C)n2Cc1ccc(Cl)cc1	inactive	inactive	inactive	inactive	inactive	–	–	-5.89%	–	–	–	–
OC[C@H]1O[C@@H](n2cnc3cncnc32)[C@H](O)[C@@H]1O	inactive	inactive	inactive	inactive	inactive	–	inactive	-2.2%	–	–	–	–
c1ccc(C(NCCNC(c2ccccc2)c2ccccc2)c2ccccc2)cc1	inactive	inactive	inactive	inactive	inactive	–	inactive	–	–	–	–	–
NCC(O)C1CCCCCCC1 (stereo not drawn)	inactive	inactive	inactive	inactive	inactive	–	inactive	-4.79%	–	–	–	–
NC1(C(=O)O)CC1	inactive	inactive	inactive	inactive	inactive	–	inactive	-7.89%	–	–	–	–
CCC(=O)N1CCN(C(=O)c2ccccc2)CC1	inactive	inactive	inactive	inactive	inactive	–	inactive	3.19%	–	–	–	–
Nc1ccc(CCNc2ncnc3c2ncn3C2OC(CO)C(O)C2O)cc1 (stereo not drawn)	inactive	inactive	inactive	inactive	inactive	–	inactive	-7.72%	–	–	–	inactive
NC1C=CC=C(C(=O)O)C1 (stereo not drawn)	inactive	inactive	inactive	inactive	inactive	–	inactive	-9.6%	–	–	–	inactive
Cc1ccccc1/C=C/C1=NCCN1	inactive	inactive	inactive	inactive	inactive	–	inactive	-11.5%	–	–	–	–
NC(=O)CC[C@H](N)C(=O)O	inactive	inactive	inactive	inactive	inactive	–	inactive	-1.79%	–	–	–	–
CC1=C(/C=C/C(C)=C/C=C/C(C)=C\C(=O)O)C(C)(C)CCC1	inactive	inactive	inactive	inactive	inactive	–	–	-15.4%	–	–	–	inactive
COc1cccc(OC)c1OCCNCC1CSc2ccccc2O1 (stereo not drawn)	inactive	inactive	inactive	inactive	inactive	–	inactive	-14.1%	–	–	–	–
CN1C2CCC1CC(OC(c1ccccc1)c1ccccc1)C2 (stereo not drawn)	inactive	inactive	inactive	inactive	inactive	–	inactive	-5.47%	–	–	–	–
